Test systems include HCT-15 colon; HT29 colon; SNB-75 CNS; SNB-19 CNS; U251 CNS; PC-3 prostate; SK-MEL-5 melanoma; UACC-62 melanoma; LOX IMVI melanoma; SK-MEL-28 melanoma.
What all share (test): NCI-60 one-dose screen, 48 h (100 = growth as untreated, 0 = no growth, -100 = all killed)
Conditions in all cases: 10 µM unless noted

Compounds without any hit were thinned out: in the full panel of roughly 83,000, 20% have a hit.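 Single-dose data. Exposure time 48 hours. Values below 10 considered active.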 Unmarked numbers belong to inactive results. Active and inactive are the calls of the source.

Turning to `O=c1oc2ccc(-c3ccc(F)cc3F)cc2c(=O)n1-c1cccc(C(F)(F)F)c1`, the growth is 9.93% (active) with HCT-15 colon; 91.3% in the test on HT29 colon; 15.5% with SNB-75 CNS; 9.99% (active) in the test on SNB-19 CNS; 10.2% in the test on U251 CNS; 6.82% (active) in the test with PC-3 prostate. In addition, the growth in the test on SK-MEL-5 melanoma is -72.4% (active); in the test on UACC-62 melanoma, -6.07% (active); with LOX IMVI melanoma it was 0.939% (active); in the test on SK-MEL-28 melanoma, 23.4%.
Turning to `N#Cc1c(NC(=O)c2ccc(F)c(Cl)c2)sc2c1CCC(=O)C2`, the growth in the test on HCT-15 colon was -38.6% (active); in the test on HT29 colon it was 8.89% (active); with SNB-75 CNS it was -0.913% (active); in the test with SNB-19 CNS, 15.1%; in the test on U251 CNS it was 11.6%; in the test on PC-3 prostate it was -19.8% (active). For the same compound, the growth with SK-MEL-5 melanoma was -75.6% (active); in the test on UACC-62 melanoma, -69.7% (active); in the test on LOX IMVI melanoma, -16.1% (active); in the test on SK-MEL-28 melanoma, -66.9% (active).
Take `COc1ccc(/C=C/C(=O)c2nnn(-c3ccc(C(=O)O)cc3)c2C)cc1OC`: the growth in the test on HCT-15 colon was 89.6%; in the test with HT29 colon, 102%; in the test on SNB-75 CNS it was 99.1%; with SNB-19 CNS, 96.3%; in the test on U251 CNS, 93.8%; in the test on PC-3 prostate, 97.7%. In addition, the growth in the test on SK-MEL-5 melanoma is 103%; in the test with UACC-62 melanoma, 90.3%; in the test on LOX IMVI melanoma, 76.2%; with SK-MEL-28 melanoma, 107%.
With `c1ccc(-c2n(Cc3ccc4ccccc4c3)c3c4ccccc4c4ccccc4c3[n+]2Cc2ccc3ccccc3c2)cc1`, the growth in the test on HCT-15 colon was -76.7% (active); with HT29 colon, -67.2% (active); in the test on SNB-75 CNS, -54.3% (active); with SNB-19 CNS, -88.5% (active); in the test on U251 CNS it was -78.7% (active); in the test with PC-3 prostate, -78.6% (active). Further, the growth in the test with SK-MEL-5 melanoma is -98.5% (active); in the test with UACC-62 melanoma, -87.6% (active); with LOX IMVI melanoma, -86.2% (active); in the test on SK-MEL-28 melanoma it was -87.3% (active).
For `CCCCCCCCCC[C@@H](C)[C@@H]1CC(=O)N[C@H]([C@@H](C)O)C(=O)N[C@@H](C)C(=O)N[C@H](C)C(=O)N[C@@H](CCC(N)=O)C(=O)N[C@H](Cc2ccc(O)cc2)C(=O)N[C@@H](C(C)CC)C(=O)O1` (stereo not given in full), the growth is 101% in the test with HCT-15 colon; 68.3% with HT29 colon; 52.5% with SNB-75 CNS; 51.9% in the test with SNB-19 CNS; 51.6% with U251 CNS; 39% with PC-3 prostate. The growth was 48.1% in the test on SK-MEL-5 melanoma, 92.4% with UACC-62 melanoma, 71.2% in the test on LOX IMVI melanoma and 82.5% in the test on SK-MEL-28 melanoma.
With `CN1CCN(Cc2ccc(NC(=O)c3cncc(C#Cc4cnc5ccc(NC6CCOCC6)nn45)c3)cc2C(F)(F)F)CC1`, the growth in the test with HCT-15 colon is -48.4% (active); in the test on HT29 colon, 0.122% (active); in the test with SNB-75 CNS it was -56.8% (active); in the test with SNB-19 CNS it was -7.17% (active); in the test with U251 CNS, -96.7% (active); in the test on PC-3 prostate, -15.5% (active). The growth was -97.7% (active) in the test on SK-MEL-5 melanoma, -61.8% (active) with UACC-62 melanoma, -83.8% (active) in the test with LOX IMVI melanoma and -74.6% (active) in the test with SK-MEL-28 melanoma.
For `O=C(NCCCNc1cc(-c2cn(-c3ccccc3)nc2-c2cccc(O)c2)ccn1)Nc1cccc(C(F)(F)F)c1`, the growth with HCT-15 colon is -25.3% (active); in the test with HT29 colon it was 9.99% (active); with SNB-75 CNS it was 45%; in the test with SNB-19 CNS, 42.8%; with U251 CNS, 33.5%; in the test with PC-3 prostate, 27.1%. In addition, the growth in the test on SK-MEL-5 melanoma is 37.8%; in the test on UACC-62 melanoma, 19.9%; in the test on LOX IMVI melanoma, 8.34% (active); in the test with SK-MEL-28 melanoma, -12.1% (active).
Consider `CC(C)C(=O)Nc1ccc(-c2nc(-c3cccc(O)c3)c(-c3ccnc(Br)c3)[nH]2)cc1`, for which the growth was 65.6% in the test with HCT-15 colon; 41% with HT29 colon; 4.68% (active) in the test on SNB-75 CNS; 47% in the test with SNB-19 CNS; 42.5% in the test on U251 CNS; 29.7% with PC-3 prostate. The growth in the test on SK-MEL-5 melanoma is 42.7%; with UACC-62 melanoma, 31.8%; with LOX IMVI melanoma it was 38.4%; in the test on SK-MEL-28 melanoma, 50.3%.
On to `O=S(=O)(NCCCNc1nccc(-n2cnc3ccccc32)n1)c1ccc(F)cc1`, for which the growth was 82.8% in the test on HCT-15 colon; 92.8% in the test with HT29 colon; 82.5% with SNB-75 CNS; 92.6% with SNB-19 CNS; 93.8% in the test on U251 CNS; 69.3% in the test with PC-3 prostate. The growth with SK-MEL-5 melanoma was 2.63% (active); with UACC-62 melanoma, 61.6%; with LOX IMVI melanoma, 74%; with SK-MEL-28 melanoma, 97.9%.
Regarding `COc1ccc(S(=O)(=O)NCCCNc2nccc(-n3cnc4ccccc43)n2)cc1`, the growth was 92.3% with HCT-15 colon; 99.7% with HT29 colon; 88.2% in the test with SNB-75 CNS; 100% in the test with SNB-19 CNS; 94.5% with U251 CNS; 89.7% in the test on PC-3 prostate. Besides, the growth with SK-MEL-5 melanoma was 70.1%; in the test with UACC-62 melanoma, 76.3%; in the test on LOX IMVI melanoma, 93.4%; with SK-MEL-28 melanoma, 106%.
Consider `CC(C)SC1=NC(=C(C(=N1)NC2=ClC=CC=C2)C#N)C3=CC=CC=C3`, for which the growth is 63% in the test with HCT-15 colon; 80.5% with HT29 colon; 26.5% in the test with SNB-75 CNS; 69.5% in the test on SNB-19 CNS; 49.7% in the test with U251 CNS; 78.2% in the test on PC-3 prostate. Also, the growth with SK-MEL-5 melanoma was 91.2%; in the test with UACC-62 melanoma it was 84%; with LOX IMVI melanoma, 70%; with SK-MEL-28 melanoma, 87.7%.
Consider `C#C[C@]1(O)CC[C@H]2[C@@H]3CC=C4c5sc(-c6ccc(OC)cc6)nc5CC[C@]4(C)[C@H]3CC[C@@]21C`, for which the growth was 46.9% in the test with HCT-15 colon; 46.6% in the test with HT29 colon; 22.9% in the test on SNB-75 CNS; 63.6% in the test on SNB-19 CNS; 42.7% in the test with U251 CNS; 28.2% in the test on PC-3 prostate. Moreover, the growth is 85.1% with SK-MEL-5 melanoma, 33.2% with UACC-62 melanoma, 45% with LOX IMVI melanoma and 4.22% (active) in the test on SK-MEL-28 melanoma.
